Source: PubChem (Broad Institute)
CDK5 p35 inh = CDK5/p35 (human) kinase inhibition | actives 0.01% (n = 330,000) | inhibition, % at 10 µM | AID 488839 | Recombinant CDK5/p35, ADP-Glo luminescence, 60 min | Q00535+Q15078;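 active = highest replicate inhibition of at least 50% and at least 75% of replicates reaching 50%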;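 note: plate controls were DMSO neutral control for no effect and GW8510 at 10 µM for full effect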
dFosB act = enhances mouse delta FosB homodimer DNA binding; activation, % at 25 µM; actives 0.99% (n = 340,000); purified delta FosB, TAMRA-CDK5 oligo fluorescence polarization; percent of positive-control signal above neutral wells; AID 493131; P13346;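 active = mean activation above about 17%, with every replicate also reaching it, limit read from the data, passing the limit was not always enough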
Target sequence (P13346 whole entry, looked up): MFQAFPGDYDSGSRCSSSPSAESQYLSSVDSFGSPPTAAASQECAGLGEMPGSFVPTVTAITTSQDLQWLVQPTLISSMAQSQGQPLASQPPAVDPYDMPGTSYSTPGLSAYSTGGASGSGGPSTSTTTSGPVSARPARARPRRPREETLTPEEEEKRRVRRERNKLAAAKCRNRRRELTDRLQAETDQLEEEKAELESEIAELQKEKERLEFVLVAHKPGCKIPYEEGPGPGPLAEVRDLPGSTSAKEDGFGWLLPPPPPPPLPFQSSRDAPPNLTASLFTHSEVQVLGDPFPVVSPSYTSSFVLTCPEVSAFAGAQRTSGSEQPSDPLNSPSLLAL
PglD DTNB = blocks C. jejuni PglD acetyltransferase activity; actives 0.098% (n = 360,000); purified PglD enzyme, DTNB colorimetric CoA detection; inhibition, % at 12.5 µM; in the data active = inhibition above about 16%, passing the limit was not always enough
PvdQ acylase = P. aeruginosa PvdQ acylase inhibition; purified PvdQ acylase, fluorescence plate reader; AID 488965; actives 0.063% (n = 340,000); inhibition, % at 10 µM; in the data active = inhibition above about 30%, passing the limit was not always enough;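 note: 0% = vehicle neutral wells and 100% = reference inhibitor wells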
FGF22 binding = binders of recombinant human FGF22 by thermal shift. Q9HCT0. SYPRO orange fluorescence; percent of sucrose octasulfate shift, DMSO zero. activity (Tm shift, normalised), % at 9.99 µM. actives 1.5% (n = 340,000). AID 651658;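 active = mean Tm shift, scaled 0 neutral to 100 positive control, at about 1.3% or above, every replicate too, limit read from the data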
Target sequence (Q9HCT0 whole entry, looked up): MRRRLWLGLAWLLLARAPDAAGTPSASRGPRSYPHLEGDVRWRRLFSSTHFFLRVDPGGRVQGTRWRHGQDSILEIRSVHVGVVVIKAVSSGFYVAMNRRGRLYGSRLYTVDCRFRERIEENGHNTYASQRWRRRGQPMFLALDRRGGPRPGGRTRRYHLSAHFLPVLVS
SIRT5 block = inhibitors of human sirtuin-5 desuccinylase; actives 1.1% (n = 330,000); Purified SirT5, succinyl-peptide AMC, trypsin-coupled fluorescence; AID 652115; inhibition, % at 15 µM; in the data active = inhibition above about 15%
* hit, by the source's call; · = no result shown. Shown are actives, neighbours in structure and some others; about 2.8% of the full set was active somewhere.

SMILES | CDK5 p35 inh | dFosB act | PglD DTNB | PvdQ acylase | FGF22 binding | SIRT5 block
O=C1CN(C(=O)COC(=O)c2oc3ccccc3c2COc2ccccc2)c2ccccc2N1 | 2 | 1 | 3 | -1 | · | ·
C[C@@H](NC(=O)[C@@H]1[C@@H](CO)[C@@H]2Cn3c(ccc(-c4ccncc4)c3=O)[C@H]1N2C)c1ccccc1 | · | · | 1 | · | 0 | -2
O=c1cc(N/N=C/c2ccccc2)[nH]c(=O)[nH]1 | 0 | -4 | 5 | -13 | · | 1
CCCN1[C@@H]2c3ccc(-c4cccc(OC)c4)c(=O)n3C[C@@H]2[C@@H](CO)[C@@H]1C(=O)OC | · | · | -5 | · | 0 | 16*
C[C@@H]1CN([C@H](C)CO)C(=O)CCCn2nncc2CO[C@H]1CN(C)Cc1ccc(Cl)c(Cl)c1 | · | · | -5 | · | 0 | 8
CN(C)CCCN(C(=O)c1ccc(S(=O)(=O)N2CCc3ccccc3C2)cc1)c1nc2c(F)cccc2s1 | 0 | -1 | -20 | -6 | · | 1
O=S(=O)(c1ccc(N2CCN(S(=O)(=O)c3ccccc3)CC2)nc1)N1CCCC1 | 0 | -6 | -1 | 12 | 43* | -6
O=C(Nc1ccc(O)cc1C(=O)O)c1ccc(NC(=O)c2ccco2)cc1 | 0 | -2 | -6 | 3 | 2.1* | 5
CC(=O)Nc1ccc(C(=O)OCC(=O)NCCC2=CCCCC2)cc1 | 1 | 3 | -6 | -10 | 0 | -2
N#Cc1ccc(-c2ccc([C@@H]3[C@H](CO)N4C(=O)CNC[C@@H]34)cc2)cc1 | · | · | · | · | 0 | 2
C[C@@H]1CN([C@@H](C)CO)C(=O)c2cc(NC(=O)c3ccccc3)ccc2O[C@@H](C)CCCCO[C@@H]1CN(C)S(=O)(=O)c1cn(C)cn1 | · | · | 2 | · | 0 | -2
C[C@H](NC(=O)C[C@@H]1C[C@H]2c3cc(N(C)C)ccc3O[C@H]2[C@@H](CO)O1)c1ccccc1 | · | · | -1 | · | 0 | -6
C[C@@H]1CN([C@@H](C)CO)C(=O)c2cccc(NC(=O)CCCCCC(=O)Nc3ccccc3N)c2O[C@H]1CN(C)Cc1ccc(-c2ccccc2)cc1 | · | · | · | · | -1 | 18*
CCc1cc(CNC(=O)CC2C(=O)NCCN2Cc2cccc(OC)c2)on1 (configuration not stated) | 0 | -2 | · | 0 | 44* | 1
CCC(=O)N1[C@@H]2c3ccc(C4=CCCC4)c(=O)n3C[C@@H]2[C@@H](CO)[C@@H]1C(=O)Nc1ccccc1 | · | · | -4 | · | 0 | -4
CN1C(=O)c2cc(NC(=O)c3cccc(C(F)(F)F)c3)ccc2OC[C@@H]2O[C@H](CC(=O)O)CC[C@@H]21 | · | · | 2 | · | 0 | -4
O=c1[nH]cc(CN2CCOCC2)c(=O)[nH]1 | 3 | -4 | -8 | -5 | 43* | ·
O=C(CCc1nnc(CCCCc2ccccc2)o1)NCCn1cccn1 | 4 | -1 | · | 14 | 43* | 0
O=C(c1ccccc1)c1cccs1 | -1 | 5 | · | -1 | 43* | -4
O=C(COC(=O)C1CC1)Nc1ncc(C(F)(F)F)cc1Cl | -1 | 1 | · | 13 | 44* | -3
Cc1ccc(S(=O)(=O)N(C)c2ccc3ccccc3c2)cc1 | -2 | -7 | 7 | -14 | 44* | -1
CCS(=O)(=O)N1CC2(C1)CN(S(=O)(=O)c1cn(C)cn1)[C@H](CO)c1[nH]c3cc(OC)ccc3c12 | · | · | · | · | 0 | -1
COc1ccc(-c2cc(C(=O)Nc3cccnc3Cl)no2)cc1 | -2 | 13 | -3 | -9 | 0 | -4
CC(C)=CCN(C(=O)C#Cc1ccccc1)[C@H](CO)c1ccccc1 | · | · | 2 | · | 0 | 13
C[C@@H]1CCCCO[C@H](CN(C)C(=O)Cc2ccccc2)[C@@H](C)CN([C@H](C)CO)C(=O)c2cc(NS(=O)(=O)c3ccc(F)cc3)ccc2O1 | · | · | · | · | 0 | ·
SMILES | CDK5 p35 inh | dFosB act | PglD DTNB | PvdQ acylase | FGF22 binding | SIRT5 block
O=C(Nc1ccc(NC(=O)c2cccs2)cc1)c1cccs1 | -3 | 10 | -1 | -3 | 1 | -4
COCC1=C2[C@@H](CCc3ccccc3)OB(O)C[C@@H]2n2c(=O)n(-c3ccccc3)c(=O)n2C1 | · | · | · | · | 0 | -2
O=C1c2ccccc2C(=O)c2c1ccc1c(=O)n(C3CCCCC3)[nH]c21 | 0 | -2 | 0 | 7 | · | 19*
CCc1ccc(OCCNc2cc(N3CCNC(C)C3)ccc2[N+](=O)[O-])cc1 (configuration not stated) | 0 | 45* | 6 | -7 | 0 | 0
Fc1ccc(N2CCN(Cc3cnc(N4CCOCC4)s3)CC2)cc1 | -1 | 1 | · | -4 | 43* | -3
COC(=O)CNC(=O)COC(=O)/C=C/c1ccc2ccccc2n1 | 2 | 0 | · | -13 | 43* | 2
O=C(Nc1cc(F)ccc1F)N1CC(=O)N2[C@H](C1)[C@@H](c1ccc(C#CC3CCCCC3)cc1)[C@@H]2CO | · | · | · | · | -1 | 20*
CCCCOC(=O)/C(=C/c1cn(C)c2ccccc12)NC(=O)c1ccc(OC)cc1 | 0 | 0 | 2 | -10 | 0 | -3
CCN(CC)S(=O)(=O)c1ccc(NC(=O)c2cccs2)cc1 | -1 | -7 | 0 | 10 | 43* | 1
C[C@@H]1CCCCO[C@@H](CN(C)C(=O)CCCN(C)C)[C@@H](C)CN([C@H](C)CO)C(=O)c2cc(NS(=O)(=O)c3cccs3)ccc2O1 | · | · | -1 | · | 0 | -1
C=CCOC(=O)[C@H]1[C@@H]2C(=O)O[C@@H](c3ccccc3)[C@@H](c3ccccc3)N2[C@@H](c2ccc(OCCOC(=O)[C@@H]3C[C@@H]4C(=O)N[C@@H](Cc5ccccc5)C(=O)N4[C@@H]3c3ccc(O)cc3)cc2)[C@]12C(=O)Nc1ccc(I)cc12 | · | · | -4 | · | 0 | -3
CN(C)c1ccc(C=c2c3cc(O)ccc3n3c2cc(-c2ccccc2)[n+]3C)cc1 | 3 | 82* | · | 5 | -1 | 3
C[C@H]1CN([C@@H](C)CO)C(=O)c2ccccc2-c2ccccc2CO[C@@H]1CN(C)C(=O)c1ccc(F)cc1 | · | · | 3 | · | 0 | 1
COc1ccc2nc3cc(Cl)ccc3c(Nc3cc(C(C)C)c(O)cc3C)c2c1 | 1 | 89* | 5 | -16 | -1 | -4
CC(=O)Nc1cccc(NC(=O)c2ccc(C)c([N+](=O)[O-])c2)c1 | 1 | -6 | · | 4 | 1 | 17*
CC(C)COC(=O)CNc1n[nH]c(=S)[nH]c1=O | 0 | 7 | 5 | -10 | 0 | 2
O=[N+]([O-])c1ccc2c(c1)Cc1cc(F)ccc1-2 | -1 | 2 | 3 | 87* | 0 | -2
COc1ccc(S(=O)(=O)N(C)C[C@@H]2Oc3c(NC(=O)c4ccncc4)cccc3C(=O)N([C@H](C)CO)C[C@H]2C)cc1 | · | · | -1 | · | 0 | 3
O=c1[nH]cnc2c1sc1nc(-c3ccccc3)c3c(c12)CCCC3 | 0 | -2 | · | -12 | 0 | -3
CC(=O)c1ccc(NC(=S)NN2C(C)CCCC2C)cc1 (configuration not stated) | 0 | -1 | · | 7 | 43* | 2
